The record followed here is ChEMBL document CHEMBL3988442, “University of Dundee, Small-Polar-MMV Screening Library” (2021).

The target in the assay is AMP-activated protein kinase, AMPK (Homo sapiens) (UniProt P54646+O43741+P54619+Q9UGJ0+Q9Y478+Q13131+Q9UGI9). Description: AMP-dependent Kinase enzyme assay. An in vitro enzyme assay that detects ADP turnover that is directly proportional to AMPK activity. This uses naive AMPK that is activated during the assay with MK-8722. The assay is classed as functional. Details: scale not given: direction of the effect not stated beside the values. To be noted: 30 µM.
In the case of `CC(C)N(CC(=O)Nc1cccc(C#N)c1)C1CC1`, the Percent Effect turned out to be 0.161%.

On to `CCOC(=O)N(C)CC(=O)NCCc1coc(-c2ccc(C)cc2)n1`, for which the Percent Effect is -1.7%.

As to `CC(O)CN(C)S(=O)(=O)c1ccc(C#N)cc1F` (centres undefined), the Percent Effect turned out to be 1.31%.

For `Cn1ncnc1NCc1ccccc1Cl`, the Percent Effect came out at 1.77%.

With `CC(C)(C)C(NC(=O)CCS(C)(=O)=O)c1ccc(F)cc1F` (centres undefined), the Percent Effect was 0.0332%.

Take `O=C(CCN1CCOCC1)Nc1cccc(CNCc2cccs2)c1`: the Percent Effect is -8.77%.

In the case of `Cn1nc(C(=O)NCc2ccc(OC3CCCCC3)nc2)ccc1=O`, the Percent Effect amounted to 8.07%.

With `O=C(Nc1ccncc1)NC1CCN(c2ccccc2OC(F)F)C1` (centres undefined), the Percent Effect was -0.97%.

Regarding `CC1COCCN1C(=O)Cc1cc(Cl)c2c(c1)OCCO2` (centres undefined), the Percent Effect stood at 13.4%.

As to `CC(C)c1nnc2n1CCN(Cc1cc(Cl)c3c(c1)OCO3)C2`, the Percent Effect came to 8.76%.

Take `CN1CCCN(C[C@@H]2CN(c3nc(C(N)=O)cs3)C[C@@H]2CO)CC1`: the Percent Effect is -0.955%.

In the case of `CC1CN(C)CCN1C(=O)c1cccn1Cc1cccnc1` (centres undefined), the Percent Effect is -3.9%.

For `O=S(=O)(NCc1ccnc(-n2ccnc2)c1)c1cncc(Cl)c1`, the Percent Effect was 0.0234%.

For the molecule `Cc1nnc(SCCCNc2cc(C3CC3)ncn2)s1`, the Percent Effect amounted to 15.2%.

Consider `Fc1ccc(C2(CNCC(F)F)CCOC2)cc1` (centres undefined), for which the Percent Effect is 3.05%.

For the molecule `O=C(c1cnco1)N1CCC(Cc2cnc3ccccc3c2)CC1`, the Percent Effect was 18.4%.

Consider `Cc1cc(C)cc(OCCN(C)C2CCOC2=O)c1` (centres undefined), for which the Percent Effect was -0.216%.

On to `CCOC(=O)N(C)C1CCN(Cc2cnc3ccccn23)CC1`, for which the Percent Effect is 0.795%.

As to `CNc1ncc(C(=O)N2CCCC(CO)(CCCOC)C2)cn1` (centres undefined), the Percent Effect turned out to be 5.91%.

Regarding `CCNC(=O)c1ccnc(CC2COc3c(cccc3OC)C2)c1` (centres undefined), the Percent Effect was -3.13%.

Consider `CN1CCC(Nc2ccc(Cl)cc2OCC(F)(F)F)C1=O` (centres undefined), for which the Percent Effect was -3.53%.

Consider `O=C(Nc1ccc(I)cc1C(=O)NCCN1CCOCC1)c1ccco1`, for which the Percent Effect turned out to be 12.6%.

Turning to `Cc1noc(C)c1C(=O)N(C)C(C)c1cccnc1` (centres undefined), the Percent Effect was -4.48%.

For `CCCNC(=O)c1[nH]nc(C2CC2)c1Br`, the Percent Effect worked out at 2.02%.

For the molecule `Cc1cc(C(=O)NC(C)Cc2cccc(Cl)c2)n(C)n1` (centres undefined), the Percent Effect came to 10.6%.

On to `CSCCC(=O)N1CCN(CC(C)O)CC1` (centres undefined), for which the Percent Effect is -1.95%.

Consider `CNC(=O)CCOC(=O)c1cccc(-n2ccc(C(F)(F)F)n2)c1`, for which the Percent Effect is 3.59%.

As to `CCc1nnc2n1CCN(C(=O)C(C)Oc1cccc(C#N)c1)C2` (centres undefined), the Percent Effect was 5.56%.

As for `CC(C)c1nnc(CN2CCc3ccc(S(N)(=O)=O)cc32)o1`, the Percent Effect is -0.483%.

`Cc1ccc(CN(C(=O)NCC2CCS(=O)(=O)C2)C2CC2)o1` (centres undefined): the Percent Effect is -7.42%.

Take `NC(=O)[C@@H]1Cc2ccccc2CN1CCC(=O)N1CCOCC1`: the Percent Effect was -7.78%.

Regarding `CN(CCCO)C(=O)c1cc(COc2ccc3c(c2)CCCC3)on1`, the Percent Effect was -1.01%.

With `COc1cc2ncn(Cc3ncc[nH]3)c(=O)c2cc1OC`, the Percent Effect is -1.8%.

Consider `CCC(=O)N1CCC(c2ncc(C(=O)Nc3ccccc3)c(C)n2)C1` (centres undefined), for which the Percent Effect was determined as 8.33%.

On to `Cc1cc(CN(C)C(=O)CNS(=O)(=O)c2cccs2)no1`, for which the Percent Effect is 7.18%.

Regarding `CCNC(=O)CN1CCc2c(Br)ccc(F)c2C1`, the Percent Effect is -1.06%.

On to `Cn1ccnc1-c1cn(CCCc2csc(N)n2)nn1`, for which the Percent Effect was -21%.

In the case of `CCCN1CCN(S(=O)(=O)c2ccccc2OC)[C@H]2CS(=O)(=O)C[C@H]21`, the Percent Effect was 2.61%.

Turning to `Cc1ccc(CNCc2nccn2C)c(OC(C)(C)C)c1`, the Percent Effect was -4.8%.
